A selection: hits, their analogues and other compounds. The true share with any hit is near 19%.
SW480 rerep: DNA re-replication induction in SW480 cells. SW480 DNA re-replication, Hoechst DNA content imaging, 48 h. Potency, µM (highest dose often 46.1 µM), most hits filed as activators. 340,000 tested, 1.8% active. AID 624297; also: nearly all actives have a fitted effect of over 55% in size
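Cells (250 per well) received 23 nL compound or DMSO by pin tool and were kept 48 hr at 37 C, 5% CO2. Nuclei were then stained with Hoechst for 40 min and scanned for DNA content.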
IL-1B inflam inh: blocks inflammasome-driven IL-1 beta release; THP-1 LPS/ATP IL-1B secretion, AlphaLISA, 16 h; stronger effect = lower value; activity change, % at 57.5 µM; 360,000 tested, 4.7% active; in the data active = activity change below about -50%; inconclusive = mostly about -30% to -49%
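Secreted IL-1B measured by AlphaLISA bead assay after 16 h compound exposure of THP-1 cells; compounds (final up to 57.5 uM) added 1 h before LPS (250 ng/mL) and ATP (1.25 mM) stimulation; lower signal means less secretion.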
DT40 TDP1 no CPT: qHTS for Inhibitors of human tyrosyl-DNA phosphodiesterase 1 (TDP1): qHTS in cells in absence of CPT; Potency, µM (series often up to 46.2 µM), hits mostly inhibitors; DT40 Tdp1-/- hTDP1 cells, no CPT, ATP luminescence, 48 h; 420,000 tested, 15% active; AID 686978, 2013; also: nearly all actives have a fitted effect of over 55% in size
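Growth kinetics read by CellTiter-Glo luminescence after ≥48 hr at 37 °C. Cells: DT40 Tdp1-/- stably carrying human TDP1, 400 per well, compound exposure in the absence of CPT (DMSO vehicle).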
TDP1 cell CPT: growth inhibition of DT40 Tdp1-/-;hTDP1 cells with camptothecin (screen for TDP1 inhibitors) | chicken DT40 Tdp1-/-;hTDP1 cells + 20 nM CPT, ATP luminescence, 48 h | Potency, µM (series often up to 46.2 µM), most hits filed as inhibitors | 420,000 tested, 12% active; also: nearly all actives have a fitted effect of over 55% in size
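Chicken DT40 Tdp1-/- cells complemented with human TDP1, 400 cells/well, exposed to compounds plus 20 nM camptothecin for at least 48 h at 37 C; viability read as ATP content by CellTiter-Glo luminescence.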
Chronic BCR inh: chronic active BCR signaling inhibition | ABC-DLBCL IkBa-CBG/CBR reporter, luminescence ratio, 4 h | 340,000 tested, 0.05% active | Potency, µM (titrated, usually from 46.1 µM), most hits filed as inhibitors; active = well fitted inhibition curve with a large enough effect in the signal ratio, with a control signal flat, not every such curve was filed as active; inconclusive = small, poorly fitted or top-dose-only effect, or effect the other way, or a change in a side signal; the % refers to the signal ratio
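Compounds up to 46 uM were incubated four hours with TMD8 cells whose green CBG68 luciferase is fused to IkappaBalpha; red CBR luminescence normalised the signal, and concentration-effect curves were fitted to fusion, red and ratio data.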
MCF10A rereplic: inducers of DNA re-replication in MCF 10A breast cells. Potency, µM (highest dose often 46.1 µM), most hits filed as activators. 350,000 tested, 2.9% active. AID 624296. MCF 10A DNA re-replication, Hoechst nuclear intensity, 48 h; also: nearly all actives have a fitted effect of over 50% in size
Large screens that a line does not name were inactive. Unless noted, calls follow the shape of the dose curve; as a rule, active = well fitted curve in the direction sought with a large enough effect; inconclusive = small, poorly fitted or top-dose-only effect, or another doubt; inactive = no such curve, though single readings can be large; an effect the other way counts as inactive or inconclusive.

CC1C/C(=C/c2ccncc2)C(=O)/C(=C/c2ccncc2)C1 (centres undefined)	SW480 rerep inconclusive, IL-1B inflam inh -84, DT40 TDP1 no CPT 0.58µM, TDP1 cell CPT 0.65µM, Chronic BCR inh inconclusive, MCF10A rereplic 0.46µM
COC(=O)[C@@]12C[C@@H](CC(=O)N3CCN(C(=O)C4CC4)CC3)C(=O)N(Cc3ccccc3)C1=CCC(C)(C)C2	DT40 TDP1 no CPT inconclusive, TDP1 cell CPT inconclusive (no result: SW480 rerep, Chronic BCR inh, MCF10A rereplic)
CC(=O)CC1OC(=O)C(Br)=C1NCc1ccccc1 (centres undefined)	SW480 rerep inconclusive, IL-1B inflam inh -100, DT40 TDP1 no CPT 1.5µM, TDP1 cell CPT 0.92µM, Chronic BCR inh inconclusive, MCF10A rereplic 2.6µM
COc1ccccc1-c1ccnc(-n2ncc(C(=O)NCCc3cccnc3)c2C)n1	none (no result: SW480 rerep, IL-1B inflam inh, Chronic BCR inh, MCF10A rereplic)
COCC1CCCN(Cc2cn(-c3ccccc3)nc2-c2ccc3c(c2)OCO3)C1 (centres undefined)	none
Cc1cc(C)c(NC(=O)CS)c(Cl)c1	DT40 TDP1 no CPT inconclusive, TDP1 cell CPT inconclusive
O=C(CSc1nc2ccccc2n1Cc1ccccc1)N1CCN(c2ccc(F)cc2)CC1	none (no result: SW480 rerep, IL-1B inflam inh, Chronic BCR inh, MCF10A rereplic)
Cc1nc2cc(-c3ccc(Cl)cc3)nn2c(NCCN(C)C)c1C	SW480 rerep inconclusive, IL-1B inflam inh -75.4, DT40 TDP1 no CPT 7.31µM, TDP1 cell CPT 7.31µM, MCF10A rereplic inconclusive
COc1ccc2[nH]c(=O)c(-c3nnn(-c4ccc(F)cc4)n3)cc2c1	DT40 TDP1 no CPT 16.4µM, TDP1 cell CPT 4.61µM (no result: Chronic BCR inh)
CC(=NNC(=S)Nc1ccc(C)cc1)c1ccccn1	SW480 rerep inconclusive, IL-1B inflam inh inconclusive, DT40 TDP1 no CPT 0.018µM, TDP1 cell CPT 0.018µM, MCF10A rereplic inconclusive (no result: Chronic BCR inh)
OC(CN1CCN(c2cccc(C(F)(F)F)c2)CC1)c1c[nH]c2ccccc12 (centres undefined)	DT40 TDP1 no CPT 23.1µM, TDP1 cell CPT inconclusive, MCF10A rereplic inconclusive
COc1ccccc1-n1nnnc1SCC(=O)NC1CCCCC1	none
COC(=O)C1CCN(Cc2cn(Cc3ccccc3)nc2-c2cc3ccccc3o2)CC1	DT40 TDP1 no CPT 26µM, TDP1 cell CPT inconclusive
CO[C@@H]1CN(C)C(=O)c2cc(NC(=O)NC3CCCCC3)ccc2OC[C@@H](C)N(CC2CCOCC2)C[C@@H]1C	DT40 TDP1 no CPT inconclusive, TDP1 cell CPT inconclusive (no result: SW480 rerep, Chronic BCR inh, MCF10A rereplic)
Cc1cc(F)ccc1NC(=O)Cn1c(=O)ccc2cc(S(=O)(=O)N3CCC(C)CC3)ccc21	none (no result: SW480 rerep, IL-1B inflam inh, Chronic BCR inh, MCF10A rereplic)
O=[N+]([O-])c1ccc(-c2ccc(/C=N/Nc3nc(NCc4ccccc4)nc(N4CCOCC4)n3)o2)cc1	SW480 rerep 9.2µM, IL-1B inflam inh -91, DT40 TDP1 no CPT 16µM, TDP1 cell CPT 9.2µM, MCF10A rereplic 7.3µM
Cc1ccc(S(=O)(=O)N(C)/N=C2/C(=O)N(CC(=O)O)c3ccccc32)cc1	none
O=C(Nc1cccc(Cl)c1Cl)c1ccc2c(c1)N(Cc1cccc(Cl)c1)C(=O)c1ccccc1S2=O (centres undefined)	none (no result: SW480 rerep, IL-1B inflam inh, MCF10A rereplic)
CC(C)(C)c1ccc(C(=O)N2CCC2(C)C(=O)NS(=O)(=O)c2ccccc2Cl)cc1 (centres undefined)	none (no result: SW480 rerep, Chronic BCR inh, MCF10A rereplic)
COc1ccc(S(=O)(=O)N2CCN(C(=O)c3ccco3)CC2)c(C)c1C	DT40 TDP1 no CPT inconclusive, TDP1 cell CPT inconclusive
COc1cc(C2c3cc4c(cc3OC(NCCc3ccccc3)C2C)OCO4)cc(OC)c1OC (centres undefined)	SW480 rerep 1µM, DT40 TDP1 no CPT 0.82µM, TDP1 cell CPT 1µM, MCF10A rereplic 1µM (no result: Chronic BCR inh)
O=C(NC1CCCC1)C1c2ccccc2OCC(=O)N1C1CC1 (centres undefined)	none (no result: SW480 rerep, Chronic BCR inh, MCF10A rereplic)
COc1cc2c3nnc(-c4ccc(F)cc4)c-3cn(Cc3ccc(F)cc3)c2cc1OC	SW480 rerep inconclusive, DT40 TDP1 no CPT 2.6µM, TDP1 cell CPT 2.3µM, Chronic BCR inh inconclusive, MCF10A rereplic 18µM
CCC(=O)N(CCC(c1ccccc1)c1ccco1)Cc1cccs1 (centres undefined)	DT40 TDP1 no CPT 20.6µM, TDP1 cell CPT 16.4µM, MCF10A rereplic 11.2µM
COc1ccc(-c2c(C)[nH]n3c(=O)c(Cc4ccccc4)c(C)nc23)cc1OC	SW480 rerep inconclusive, DT40 TDP1 no CPT 18.4µM, TDP1 cell CPT inconclusive, MCF10A rereplic inconclusive
CC(C)[C@@H]1[C@H]2CC[C@H](C2)[C@H]1N	none (no result: SW480 rerep, IL-1B inflam inh, Chronic BCR inh, MCF10A rereplic)
O=C(CCn1cnc2onc(-c3ccc(F)cc3)c2c1=O)Nc1ccc(F)c(Cl)c1	DT40 TDP1 no CPT 15µM, TDP1 cell CPT 13µM (no result: SW480 rerep, IL-1B inflam inh, Chronic BCR inh, MCF10A rereplic)
COC(=O)c1cc(S(=O)(=O)C(C)C)c(S(C)=O)s1 (centres undefined)	SW480 rerep inconclusive, IL-1B inflam inh -99.6, DT40 TDP1 no CPT inconclusive, Chronic BCR inh inconclusive
Clc1ccc(-c2cc3ccccc3nc2N2CCCC2)cc1	DT40 TDP1 no CPT 18.4µM, TDP1 cell CPT inconclusive, MCF10A rereplic inconclusive
O=C(C[C@H]1C/C=C\C[C@@H](Cc2ccc(F)cc2)C(=O)OC[C@H]2CCCN2C1=O)N[C@H](CO)Cc1ccccc1	DT40 TDP1 no CPT inconclusive, TDP1 cell CPT inconclusive
COc1cc(/C=C/C(=O)OCC(=O)NNC(=O)c2cc(Cl)ccc2OC)ccc1O	TDP1 cell CPT inconclusive
COc1cccc(C(O)c2ncc(-c3cccc(C(F)(F)F)c3)[nH]2)c1 (centres undefined)	DT40 TDP1 no CPT inconclusive, TDP1 cell CPT inconclusive (no result: SW480 rerep, Chronic BCR inh, MCF10A rereplic)
CCN1/C(=C/C=C/c2sc3ccccc3[n+]2CC)Sc2ccccc21	IL-1B inflam inh -105, DT40 TDP1 no CPT 0.15µM, TDP1 cell CPT 0.18µM, Chronic BCR inh inconclusive
O=[N+]([O-])c1ccc(C[n+]2cccc3ccc4cccnc4c32)cc1	DT40 TDP1 no CPT 1.64µM, TDP1 cell CPT 1.84µM, Chronic BCR inh inconclusive, MCF10A rereplic inconclusive
O=C1NC[C@@H](CCCCN2C[C@H](Cc3ccc(O)cc3)N(Cc3ccccc3)C(=O)C2=O)N(CCC2CCCCC2)C1=O	none (no result: SW480 rerep, Chronic BCR inh, MCF10A rereplic)
CCNC(=O)NCCCOc1cccc(CN2CCCCC2)c1	none (no result: SW480 rerep, IL-1B inflam inh, Chronic BCR inh, MCF10A rereplic)
CCC(Sc1ccc2nnc(-c3ccc(OC)c(OC)c3)n2n1)C(=O)O (centres undefined)	none
O=C(NCc1cccs1)C1CC(c2ccccc2O)=NO1 (centres undefined)	DT40 TDP1 no CPT inconclusive, TDP1 cell CPT 21µM, Chronic BCR inh inconclusive, MCF10A rereplic 18µM
COCCCNC(=S)N1CCN(c2nc(-c3ccc(Cl)cc3)cs2)CC1	DT40 TDP1 no CPT 18µM, TDP1 cell CPT inconclusive (no result: SW480 rerep, Chronic BCR inh, MCF10A rereplic)
CN(Cc1ccccc1)C(=O)c1cccc(NC(=O)Cc2ccc(NC(=O)C3CCCN(C(=O)C4CCCCC4)C3)cc2)c1 (centres undefined)	DT40 TDP1 no CPT inconclusive, TDP1 cell CPT 16µM (no result: Chronic BCR inh)
CCOC(=O)C1=C(COC(=O)c2ccc([N+](=O)[O-])o2)NC(=O)NC1C (centres undefined)	TDP1 cell CPT inconclusive, Chronic BCR inh inconclusive
CC(C)(C)NC(=O)C1(C)CCC(=O)N1C1CC1 (centres undefined)	none (no result: SW480 rerep, Chronic BCR inh, MCF10A rereplic)
CCOc1ccc(NS(=O)(=O)c2ccc(C(=O)N(C)CC(=O)Nc3cccc(OC)c3)cc2)cc1	DT40 TDP1 no CPT 16µM, TDP1 cell CPT 18µM, MCF10A rereplic inconclusive (no result: Chronic BCR inh)

Screens as filed in PubChem.
